In PubChem BioAssay AID1159580 (chemical genetic matrix, 2015):
Among all 5,500 compounds or so, about 2,000 (36%) were called active. Another 18% or so got no clear call; they are omitted. Rule as the data show it: active = normalized growth mostly below about 0.91 (no sharp cut-off); inconclusive = no clear call, values can overlap the other calls; inactive = mostly above about 0.92. Some of the results follow.

Test: chemical genetic growth profiling, strain panel (AID 1159580);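 also: tested at 20 µM; growth read once vehicle control cultures reached saturation at 30 °C; 1 = growth at the plate median or of vehicle wells; lower values mean less growth of the strain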
Conditions: S. cerevisiae deletion strains, growth OD

Measured: normalized growth

O=c1c(O)c(-c2ccccc2)oc2ccccc12
active: locus YJL187C, strain SWE1, hits give low values 0.758 | locus YJR066W, strain TOR1, hits give low values 0.766 | locus YKL160W, strain elf1, hits give low values 0.678 | locus YKR026C, strain gcn3, hits give low values 0.777 | locus YKR091W, strain srl3, hits give low values 0.82 | locus YLL001W, strain dnm1, hits give low values 0.512 | locus YLL026W, hits give low values 0.354 | locus YLL041C, strain sdh2, hits give low values 0.872 | locus YLR027C, strain aat2, hits give low values 0.681 | locus YLR113W, strain HOG1, hits give low values 0.851 | locus YLR221C, strain rsa3, hits give low values 0.612 | locus YLR258W, strain gsy2, hits give low values 0.655 | locus YLR262C, strain YPT6 (second series), hits give low values 0.228 | locus YLR320W, strain mms22, hits give low values 0.503 | locus YLR342W, strain FKS1, hits give low values 0.513 | locus YLR357W, strain rsc2, hits give low values 0.584 | locus YLR370C, strain arc18, hits give low values 0.364 | locus YLR384C, strain iki3, hits give low values 0.877 | locus YML120C, strain ndi1, hits give low values 0.844 | locus YMR058W, strain fet3, hits give low values 0.0896 | locus YMR129W, hits give low values 0.872 | locus YMR205C, strain PFK2, hits give low values 0.506 | locus YMR231W, strain pep5, hits give low values 0.128 | locus YNL071W, strain lat1, hits give low values 0.301 | locus YNL183C, strain NPR1, hits give low values 0.8 | locus YNL209W, strain ssb2, hits give low values 0.159 | locus YNL248C, strain rpa49, hits give low values 0.567 | locus YNL322C, strain KRE1 (second series), hits give low values 0.851 | locus YNR049C, strain mso1, hits give low values 0.616 | locus YOR001W, strain rrp6, hits give low values 0.805 | locus YOR070C, strain gyp1, hits give low values 0.561 | locus YOR080W, strain dia2, hits give low values 0.689 | locus YOR083W, strain WHI5, hits give low values 0.565 | locus YOR106W, strain vam3, hits give low values 0.163 | locus YOR231W, strain MKK1, hits give low values 0.834 | locus YOR265W, strain rbl2, hits give low values 0.467 | locus YOR270C, strain vph1, hits give low values 0.16 | locus YOR290C, strain snf2, hits give low values 0.589 | locus YPL051W, strain arl3, hits give low values 0.262 | locus YPL078C, strain atp4, hits give low values 0.553 | locus YPL106C, strain sse1, hits give low values 0.676 | locus YPL240C, strain hsp82, hits give low values 0.762
inactive: locus YJR043C, strain POL32, hits give low values 0.981 | locus YJR075W, strain HOC1, hits give low values 0.982 | locus YKL009W, strain mrt4, hits give low values 0.988 | locus YKL068W, hits give low values 0.988 | locus YKL085W, strain MDH1 (second series), hits give low values 0.994 | locus YKL085W, strain MDH1, hits give low values 0.994 | locus YKR001C, strain vps1, hits give low values 1.02 | locus YLR039C, strain RIC1, hits give low values 1.01 | locus YLR058C, strain SHM2, hits give low values 0.977 | locus YLR102C, strain apc9, hits give low values 0.997 | locus YLR262C, strain YPT6, hits give low values 1 | locus YLR268W, strain sec22, hits give low values 1.03 | locus YLR330W, strain CHS5, hits give low values 0.997 | locus YLR342W, strain FKS1 (second series), hits give low values 1.01 | locus YLR371W, strain rom2, hits give low values 0.974 | locus YLR418C, strain cdc73, hits give low values 0.97 | locus YML016C, strain PPZ1, hits give low values 1 | locus YML032C, strain rad52, hits give low values 0.956 | locus YML124C, strain tub3, hits give low values 0.988 | locus YMR078C, strain ctf18, hits give low values 0.996 | locus YMR125W, strain sto1, hits give low values 0.933 | locus YMR223W, strain ubp8, hits give low values 0.965 | locus YMR307W, strain GAS1, hits give low values 0.963 | locus YNL067W, strain RPL9B, hits give low values 0.994 | locus YNL128W, strain TEP1, hits give low values 0.966 | locus YNL233W, strain BNI4, hits give low values 1.02 | locus YNL250W, strain rad50, hits give low values 0.975 | locus YNL271C, strain bni1, hits give low values 0.993 | locus YNL298W, strain CLA4, hits give low values 0.996 | locus YNL307C, strain MCK1, hits give low values 0.995 | locus YNR052C, strain pop2, hits give low values 0.959 | locus YOL006C, strain TOP1, hits give low values 1.06 | locus YOL012C, strain htz1 0.87 | locus YOL147C, strain pex11, hits give low values 0.996 | locus YOR061W, strain CKA2, hits give low values 0.966 | locus YOR069W, strain VPS5, hits give low values 0.999 | locus YOR136W, strain idh2, hits give low values 0.991 | locus YOR144C, strain elg1, hits give low values 0.982 | locus YOR184W, strain ser1, hits give low values 0.988 | locus YOR316C, strain cot1, hits give low values 0.986 | locus YPL256C, strain CLN2, hits give low values 0.886 | locus YPR119W, strain clb2, hits give low values 0.992 | locus YPR141C, strain kar3, hits give low values 0.993 | locus YPR163C, strain tif3, hits give low values 0.984 | locus YPR167C, strain met16, hits give low values 0.978 | strain wtn01, hits give low values 1.05
